Mito fusion act: inhibitors of mitochondrial division or activators of mitochondrial fusion; Potency, µM (titrated, usually from 46.1 µM), for the others: at the highest dose growth rescue (activation), most hits filed as activators; actives 0.23% (n = 320,000); S. cerevisiae fusion-defective mutant growth rescue, CellTiterGlo 48 h; also: potency is read from the fitted curve at half-maximal effect; % of control where 0% means no effect; nearly all actives have a fitted effect of over 45% in size
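Growth-rescue viability read-out: after 48 h at the non-permissive 37C in glycerol/ethanol YPEG, yeast mitochondrial fusion mutants are measured by CellTiterGlo luminescence; compounds (23 nl pinned per well) restoring growth score as division inhibitors or fusion activators.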
IL-2 act: IL-2 activation; IL-2 activation reporter assay, cell-based qHTS; stimulated with anti-CD3/CD4/CD28 beads; in transgenic mouse T cells; activation, % (series mostly up to about 46 µM); actives 0.065% (n = 360,000); AID 652025; in the data active = activation above about 50%; inconclusive = mostly about 30% to 49%; also: 0% is about no effect
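Using fluorescent plate cytometry, EGFP and DsRed are detected in transgenic mouse T cells stimulated 18 h at 37 degrees C with antibody-coated beads after 60 min compound pretreatment.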
Chronic BCR inh: blocks chronic active B-cell receptor signaling. ABC-DLBCL IkBa-CBG/CBR reporter, luminescence ratio, 4 h. Potency, µM (titrated, usually from 46.1 µM), for the others: at the top dose activity change, negative = inhibition, most hits filed as inhibitors. AID 493014. actives 0.05% (n = 340,000); active = well fitted inhibition curve with a large enough effect in the signal ratio, with a control signal flat, not every such curve was filed as active; inconclusive = small, poorly fitted or top-dose-only effect, or effect the other way, or a change in a side signal; the % refers to the signal ratio;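 also: potency is read from the fitted curve at half-maximal effect; plate controls were basal doxycycline-induced cells for no effect and cells given 10 µM MG132 for full effect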
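Cell line TMD8 (human ABC DLBCL), stably expressing tet-inducible CBG68-IkBa fusion and CBR; IMDM/0.5% FBS; cpd up to 46 uM; dox induction, 4 h, 37C/5% CO2; dual luminescence; green/red ratio; MG132 control.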
TCR activator: activates T cell receptor signaling. AID 504894. primary human leukocytes, anti-CD3, IL-2 HTRF, 48 h. 330,000 tested, under 10 active. Potency, µM (series often up to 9.22 µM), for the others: at the top dose activation of IL-2 secretion, hits mostly activators; also: % of control where 0% means no effect
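48 hr co-incubation of compounds, a-CD3 beads and primary human leukocytes; IL-2 quantified homogeneously by HTRF with anti-IL-2 K and d2 conjugates.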
BRCA1 expr act: activators of BRCA1 expression | MCF7-BRCA1-FFLuc reporter, luminescence, 48 h; response scale: scaled: vehicle 0%, 10 µM genistein 100% | Potency, µM (titrated, usually from 46.1 µM), inactives show at the top dose activation, hits mostly activators | actives 1.1% (n = 380,000); also: potency is read from the fitted curve at half-maximal effect; nearly all actives have a fitted effect of over 80% in size
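MCF7-BRCA1-FFLuc cells, 2000/well in phenol-red-free MEM, attached 2 h then treated 48 h at 37 C. Luciferase luminescence read 15 min after reagent; normalized to genistein maximum activation (10microM) and DMSO, concentration-response fitted.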
PTHR1 agonist: agonists of human PTHR1 parathyroid hormone receptor. actives 0.075% (n = 410,000). Q03431. Potency, µM (top dose mostly 115 µM), without a hit: at the top dose activation, usual class: activators. HEK293 GP2 PTHR1 cells, GloSensor cAMP luminescence, 1 h; also: potency is read from the fitted curve at half-maximal effect; nearly all actives have a fitted effect of over 55% in size
Target sequence (Q03431 whole entry, looked up): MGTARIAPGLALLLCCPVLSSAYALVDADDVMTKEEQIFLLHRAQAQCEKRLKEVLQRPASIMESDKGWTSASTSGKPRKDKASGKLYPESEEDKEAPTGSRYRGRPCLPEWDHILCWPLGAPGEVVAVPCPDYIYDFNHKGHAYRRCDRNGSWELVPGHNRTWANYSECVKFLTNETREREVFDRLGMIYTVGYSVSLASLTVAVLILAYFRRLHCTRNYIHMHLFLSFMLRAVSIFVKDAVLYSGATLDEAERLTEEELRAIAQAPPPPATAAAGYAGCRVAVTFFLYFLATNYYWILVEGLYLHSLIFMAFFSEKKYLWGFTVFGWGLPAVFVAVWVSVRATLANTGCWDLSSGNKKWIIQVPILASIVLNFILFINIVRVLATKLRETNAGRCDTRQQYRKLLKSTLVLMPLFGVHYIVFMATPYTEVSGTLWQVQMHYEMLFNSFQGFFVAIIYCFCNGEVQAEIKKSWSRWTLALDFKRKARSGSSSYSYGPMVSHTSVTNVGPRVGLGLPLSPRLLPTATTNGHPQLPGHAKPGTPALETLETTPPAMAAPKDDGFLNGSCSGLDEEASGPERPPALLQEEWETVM
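HEK-293-derived GP2 cells expressing PTHR1 and a GloSensor cAMP reporter, 3,000/well, plated overnight, given luciferin plus IBMX (each 0.5 mM as added) for 1 h at 37 °C, then compound for 1 h at 37 °C. Luminescence was read after 15 min at room temperature.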
The depositor's hits bear a star; i = inactive; ? = inconclusive; · = not tested or not shown; ! = a repeat was not active; [ ] = remark or other dose. Shown are actives, neighbours in structure and some others; about 1.3% of the full set was active somewhere. Unless noted, calls follow the shape of the dose curve; as a rule, active = well fitted curve in the direction sought with a large enough effect; inconclusive = small, poorly fitted or top-dose-only effect, or another doubt; inactive = no such curve, though single readings can be large; an effect the other way counts as inactive or inconclusive.

SMILES	Mito fusion act	IL-2 act	Chronic BCR inh	TCR activator	BRCA1 expr act	PTHR1 agonist
CSc1ccc(C(=O)c2[nH]c(=O)[nH]c2C)cc1	13µM*!	0	4%	-1%	27%	i
Cc1occc1C(=O)N/N=C/c1cccs1	-3%	2	?	5%	13µM*	-17%[57.5 µM]
C=C(C)CN(CC)C(=O)CCc1nnc(CCCc2ccccc2)o1	2%	1	6%	-11%	?	-43%
O=C(Cn1cnc2c(NCc3ccccc3)ncnc21)NCc1ccccn1	·	0	3%	-2%[46.1 µM]	10%	-4%
O=C(c1ccccc1)N1CCN(c2nc3ccc([N+](=O)[O-])cc3s2)CC1	-3%	-4	3%	-8%	0%	-48%
COCCn1c(C)cc(C(=O)COC(=O)c2ccc(S(=O)(=O)N(C)C)cc2)c1C	·	1	0%	1%	1%	-8%
COc1ccc(OC)c(/C=N/NC(=O)c2[nH]nc3c2CCc2ccccc2-3)c1	-4%	-2	?	3%[46.1 µM]	15%	-37%
O=[N+]([O-])c1ccc(Nc2nc(NCCN3CCOCC3)nc(Nc3ccc(I)cc3)n2)cc1	·	·	·	·	-79%	·
O=C(Nc1cccc(-c2nnc(-c3ccccc3)o2)c1)C1CC1	9%	0	0%	0%	8.9µM*	-15%
Cc1cccc(C(=O)N[C@H](C(=O)Nc2ccc(C)c(S(=O)(=O)N3CCOCC3)c2)C(C)C)c1	·	-2	-18%	-2%[46.1 µM]	-38%	-2%
Cc1ccc2[nH]c(SCC(=O)N3CCOCC3)nc2c1C	-3%	0	-1%	0%	8.9µM*	i
O=[N+]([O-])c1ccc(NN=Cc2cccc3ccccc23)nc1	·	58*	·	3%	1%	-8%
O=C(c1ccc2c(=O)n(Cc3ccccc3Cl)c(=S)[nH]c2c1)N1CCOCC1	-2%	-1	-4%	-4%	-3%	-21%
Cc1cc(CN(C)C(=O)c2ccc3nc(Cc4ccccc4F)oc3c2)on1	-3%	2	-5%	2%	?	-48%
Cc1ccc(S(=O)(=O)CCC(=O)N(C)C2CCCCC2)cc1	-6%	-2	-1%	1%	18%	i
COc1ccc(NC(=O)C2Cc3ccccc3O/C2=N\O)cc1 (stereo not drawn)	6%	4	1%	-4%	10µM*	i
Cc1ccc2[nH]cc(/C=C/c3cc[n+](C)cc3)c2c1	-9%	71*	-2%	4%	-62%	-9%
Cc1cc(/C=N/NC(=O)c2ccccn2)c(C)n1-c1cccc([N+](=O)[O-])c1	12%	2	?	4%	10µM*	i
O=C(Cc1ccc(OCCCCc2ccccc2)cc1)NO	·	·	·	·	33%	·
Cc1ccccc1C(=O)O/N=C(\N)Cc1cccs1	-6%	-1	?	1%	8.9µM*	-4%
CCOCCCNC(=O)c1c(NC(=O)c2nc(SCC)ncc2Cl)sc2c1CCCC2	·	·	·	·	-6%	·
CC(=O)Nc1cccc(C(=O)/C=C/c2ccc(/C=C/C(=O)c3cccc(NC(C)=O)c3)cc2)c1	-5%	·	?	0%[46.1 µM]	·	·
Cc1ccc(/C(N)=N/OC(=O)c2ccco2)cc1	13%	-1	?	2%[46.1 µM]	0%	-40%
O=C(Nc1nc2ccccc2[nH]1)c1cc(F)cc(F)c1	4%	0	?	1%	?	-8%
COc1cccc(-c2cnc(C(O)c3ccc(F)cc3)[nH]2)c1 (stereo not drawn)	·	-1	·	·	13µM*	0%
O=[N+]([O-])c1ccc(N2CCc3ccccc3C2)nc1	-2%	-1	-2%	·	11µM*	-12%
Nc1nc(SCc2ccc(Cl)cc2)ns1	27%	-1	0%	-2%	91%	-76%[57.5 µM]
O=C(Nc1cccnc1)c1ccccc1O	4%	0	?	-2%	-19%	i
COCCn1c(C)cc(/C=C2/NC(=O)N(c3cccc(Cl)c3)C2=O)c1C	2%	-2	8%	-2%	7.9µM*	-10%

Source: PubChem BioAssay
